Platelet DG rel = modulates dense granule release in human platelets; human platelet-rich plasma, SFLLRN dense granule ATP release, luminescence; inhibition, %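 (compounds screened at 7.5 µM in platelet-rich plasma)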; 0.22% of 300,000 active; AID 1663;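 active = mean replicate score, as percent of positive control, at or above 50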
SENP7 block = SENP7 protease inhibition; recombinant SENP7, Z-RLRGG-aminoluciferin luminescence, 40 min; Q9BQF6; 1.5% of 330,000 active; inhibition, % at 5 µM;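 active = inhibition above about 50% at the single test dose, limit read from the data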;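 also: plate controls were DMSO with enzyme for no effect and no enzyme buffer wells for full effect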
Target sequence (Q9BQF6 706-1050 limits assumed): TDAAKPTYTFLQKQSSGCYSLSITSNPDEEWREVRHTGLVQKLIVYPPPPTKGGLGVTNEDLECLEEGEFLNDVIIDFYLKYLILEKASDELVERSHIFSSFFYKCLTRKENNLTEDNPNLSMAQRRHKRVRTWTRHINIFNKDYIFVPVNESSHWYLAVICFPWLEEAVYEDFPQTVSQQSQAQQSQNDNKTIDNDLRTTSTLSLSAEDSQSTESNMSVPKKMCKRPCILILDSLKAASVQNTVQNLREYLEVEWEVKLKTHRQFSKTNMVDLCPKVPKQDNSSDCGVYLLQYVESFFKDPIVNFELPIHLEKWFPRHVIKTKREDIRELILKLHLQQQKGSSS
SENP6 block = SENP6 protease inhibition. Q9GZR1. Recombinant SENP6 catalytic domain, aminoluciferin luminescence. inhibition, % at 10 µM. 1.8% of 330,000 active. AID 2599;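 active = inhibition above about 50% at the single tested dose, limit read from the data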;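 also: plate controls were DMSO wells with enzyme for no effect and DMSO wells lacking enzyme for full effect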
SENP8 block-1 = inhibitors of human SENP8 protease; Q96LD8; purified SENP8, Z-RLRGG-aminoluciferin cleavage, luminescence; inhibition, % at 10 µM; 1.2% of 330,000 active; AID 2540; in the data active = inhibition above about 50%
Target sequence (Q96LD8 whole entry, looked up): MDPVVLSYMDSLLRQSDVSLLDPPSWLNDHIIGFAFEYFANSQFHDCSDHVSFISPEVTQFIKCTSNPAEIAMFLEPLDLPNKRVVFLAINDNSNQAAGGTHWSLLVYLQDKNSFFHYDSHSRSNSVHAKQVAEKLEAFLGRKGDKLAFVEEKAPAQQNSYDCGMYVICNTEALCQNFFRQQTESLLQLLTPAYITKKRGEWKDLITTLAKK
SENP8 block-2 = blocks human SENP8 cleavage of Nedd8 substrate; recombinant SENP8, Nedd8 substrate fluorescence; AID 602440; Q96LD8; 0.64% of 360,000 active; inhibition, % at 20 µM; in the data active = inhibition mostly above about 40%, no sharp cut-off; inactive = mostly below about 27%
SENP8 confirm = human SENP8 inhibition, confirmed; shares compounds with SENP7 block; Recombinant SENP8, Z-RLRGG-aminoluciferin luminescence, 60 min; inhibition, % at 12.5 µM; 40% of 6,200 active;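 active = mean inhibition across replicates above about 50%, limit read from the data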
SENP6 conf = human SENP6 inhibition, confirmed; inhibition, % at 12.5 µM; AID 488915; recombinant SENP6, Z-RLRGG-aminoluciferin luminescence; 58% of 6,200 active; shares compounds with SENP7 block
SENP7 conf = confirmation of human SENP7 protease inhibitors. shares compounds with SENP7 block. recombinant SENP7, Z-RLRGG-aminoluciferin luminescence, 40 min. inhibition, % at 12.5 µM. 69% of 6,200 active. AID 488917
Casp3 SENP sel = caspase-3 inhibition (SENP selectivity assay). shares compounds with SENP7 block. purified caspase-3, Z-DEVD-aminoluciferin luminescence, 60 min. inhibition, % at 12.5 µM. 60% of 6,200 active. AID 488918;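 active = mean inhibition above about 50%, limit read from the data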;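 also: plate controls were enzyme with DMSO for no effect and wells without caspase-3 for full effect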
Luc interf = luminescence interference (SENP counter-screen). 39% of 6,200 active. shares compounds with SENP7 block. Pre-incubated SENP8/Z-RLRGG-aminoluciferin, luciferase luminescence interference. AID 488919. inhibition, % at 12.5 µM;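 active = mean inhibition above about 50% when retested at one dose, limit read from the data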;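 also: plate controls were DMSO wells with completed reaction for no effect and substrate without enzyme for full effect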
* marks the source's active call; other numbers are inactive results; i = inactive; ? = inconclusive; . = no result given. In the library only some 2.4% were active in any assay of this set; here they are far more common.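 The calls were made as follows, unless noted: active = mean inhibition above about 50% in the one-dose retest (limit read from the data); inactive = the rest.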

SMILES | Platelet DG rel | SENP7 block | SENP6 block | SENP8 block-1 | SENP8 block-2 | SENP8 confirm | SENP6 conf | SENP7 conf | Casp3 SENP sel | Luc interf
O=[N+]([O-])c1ccc2oc(-c3ccccc3)nc2c1 | 1 | 77* | 45 | 39 | 0 | 2 | 6 | 45 | 30 | 2
Cc1ccc(/C=C/c2nnc(-c3ccccc3)o2)cc1 | -4 | 6 | 86* | 76* | -251 | 15 | 63* | 89* | 80* | 23
COc1ccc(/C=C2/CCc3ccccc3C2=O)cc1OC | -4 | 40 | 59* | -2 | -12 | 65* | 63* | 60* | 28 | 43
CC1=NN(c2cccc([N+](=O)[O-])c2)C(=O)C1 | -8 | 17 | 24 | 3 | 21 | . | . | . | . | .
O=C(O)c1ccc(OCc2ccc(C(=O)O)o2)cc1 | 1 | 92* | 88* | 84* | 24 | 87* | 88* | 99* | 55* | 71*
CCOC(=O)C(C)Sc1nc(-c2cccs2)ccc1C#N (centres undefined) | -9 | -1 | -11 | 9 | -286 | . | . | . | . | .
O=C(C#Cc1ccccc1)Nc1ccc(F)cc1 | 15 | -1 | 20 | 6 | 8 | . | . | . | . | .
COc1cccc(-c2nc(-c3ccc(NC(=O)c4ccncc4)cc3)no2)c1 | -2 | 0 | 4 | 2 | 7 | . | . | . | . | .
O=C(/C=C/c1ccccc1Cl)Nc1ccncc1 | ? | 30 | 62* | 35 | 25 | 26 | 21 | 68* | 29 | 58*
CC(NS(=O)(=O)CCNC(=O)c1ccccc1)c1ccccc1 (centres undefined) | -2 | 0 | -12 | 13 | 13 | . | . | . | . | .
CCCNC(=O)C1(C)CCCN(Cc2c(F)cccc2F)C1 (centres undefined) | . | . | . | . | -6 | . | . | . | . | .
COc1ccc(C(O)c2nc(-c3cccc(F)c3)cs2)cc1 (centres undefined) | . | . | . | . | 14 | . | . | . | . | .
COc1cccc(C(=O)O/N=C(\N)c2ccc(C)cc2)c1 | 9 | 83* | 73* | 57* | 9 | 74* | 76* | 93* | 79* | 58*
COc1ccc(NC(=O)CS(=O)c2ccc(Br)cc2)cc1 (centres undefined) | -11 | -6 | 10 | -6 | -5 | . | . | . | . | .
O=C(Nc1ccccn1)c1ccc2c(c1)OCCO2 | 35 | 80* | -7 | 61* | 16 | 9 | 70* | 92* | 89* | 72*
NC(=S)n1[nH]c(-c2ccc([N+](=O)[O-])cc2)c(N=Nc2ccc(O)cc2)c1=O | -3 | 7 | -7 | 19 | 34 | . | . | . | . | .
O=C(NC1(O)C(=O)c2ccccc2C1=O)c1ccccc1 | 14 | 63* | 70* | 65* | 99* | 75* | 89* | 81* | 7 | 10
Cc1cc2nc(-c3ccc(NC(=O)C(C)C)cc3)oc2cc1C | 2 | 70* | 26 | 21 | i | 14 | 14 | 29 | 45 | 17
O=C(OCC(=O)N1CCc2ccccc21)c1ccccc1F | 20 | 43 | 58* | 33 | 10 | 43 | 38 | 76* | 64* | 5
CC(OC(=O)c1ccc(Cl)c(S(=O)(=O)N2CCOCC2)c1)C(=O)Nc1ccc(S(N)(=O)=O)cc1 (centres undefined) | 2 | -9 | -13 | -7 | -42 | . | . | . | . | .
O=C(Nc1cc([N+](=O)[O-])ccc1F)C1CCN(S(=O)(=O)c2cccs2)CC1 | . | -6 | 2 | -4 | 2 | . | . | . | . | .
CCCc1cc(C(=O)Nc2cccc([N+](=O)[O-])c2)cs1 | -15 | 72* | 87* | 59* | 8 | 9 | 73* | 92* | 45 | 56*
Cc1csc(NC(=O)c2ccc3nc[nH]c3c2)n1 | -1 | 78* | 82* | 69* | 1 | 12 | 75* | 95* | 88* | 74*
O=C(COc1ccccc1Br)Nc1ccc(S(=O)(=O)N2CCCC2)cc1 | . | -7 | -11 | -13 | 6 | . | . | . | . | .
O=C(Nc1ncc([N+](=O)[O-])s1)c1cccs1 | 14 | 99* | 97* | 96* | 20 | 96* | 98* | 103* | 98* | 98*
SMILES | Platelet DG rel | SENP7 block | SENP6 block | SENP8 block-1 | SENP8 block-2 | SENP8 confirm | SENP6 conf | SENP7 conf | Casp3 SENP sel | Luc interf
COc1ccc2[nH]c3c(NCCCOC(C)C)ncnc3c2c1 | 21 | 96* | 93* | 90* | -267 | 90* | 93* | 101* | 96* | 93*
O=C(CSc1nnc(-c2c[nH]c3ccccc23)o1)NCC1CCCO1 (centres undefined) | . | -7 | -2 | -7 | -5 | . | . | . | . | .
CC(=O)c1ccc(N=Nc2c(C)[nH][nH]c2=O)cc1 | 15 | 79* | 55* | 41 | 56* | 56* | 57* | 76* | 88* | 38
O/N=C\c1cnc(N2CCN(c3ccccc3)CC2)s1 | 3 | -7 | -4 | -1 | 20 | . | . | . | . | .
O=C(O)c1cc(N/N=C/c2ccncc2)ccc1Cl | 6 | 41 | 60* | 37 | -208 | 58* | 54* | 85* | 25 | 72*
OC(c1ccccc1)c1nc(-c2cc3ccccc3o2)cs1 (centres undefined) | . | . | . | . | -14 | . | . | . | . | .
COc1ccccc1-c1noc(-c2cccs2)n1 | 0 | 68* | 76* | 59* | 16 | 78* | 78* | 92* | 78* | 80*
CSc1ccc(CN(C)C(=O)CNC(=O)c2sc3ccccc3c2Cl)cc1 | -21 | -6 | -9 | -7 | -2 | . | . | . | . | .
COc1ccc(C)cc1NC(=O)c1cc2ccccc2o1 | -1 | -4 | -5 | -8 | 6 | . | . | . | . | .
O=[N+]([O-])c1ccc2oc(C3CCCCC3)nc2c1 | 2 | 4 | -24 | 4 | 15 | . | . | . | . | .
O=C(/C=C/c1ccc(O)c(O)c1)NC(=O)c1ccccc1O | 1 | 59* | 74* | 69* | -7 | 0 | 64* | 90* | 38 | 74*
CCOc1cc(C(=O)OCC(=O)N(C)c2ccccc2)cc(OCC)c1OCC | 0 | 0 | -5 | 2 | 5 | . | . | . | . | .
Cc1[nH]n(C(N)=S)c(=O)c1C(c1ccccc1)C(C#N)C#N (centres undefined) | -3 | 1 | -8 | 2 | 11 | . | . | . | . | .
COc1ccc(/C=C/C(=O)c2ccccc2O)cc1 | 6 | 67* | 81* | 64* | 11 | 88* | 84* | 84* | 35 | 46
O=[N+]([O-])c1ccc2nc(-c3ccccc3)oc2c1 | -2 | 71* | 77* | 63* | 19 | 54* | 59* | 78* | 70* | 22
Cc1ccc(CSCCNS(=O)(=O)c2ccc(C)cc2)cc1 | 2 | -4 | -11 | -6 | 19 | . | . | . | . | .

Source: PubChem (several laboratories)
